PubChem BioAssay AID1159580 (chemical genetic matrix, 2015)
Where “and” joins values, the source holds several entries; their conditions need not be identical. Identical values can stand only once. In all, about 5,500 compounds went through this assay and about 2,000 (36%) were called active. Not shown: some 18% with an inconclusive outcome. Rule as the data show it: active = normalized growth mostly below about 0.91 (no sharp cut-off); inconclusive = no clear call, values can overlap the other calls; inactive = mostly above about 0.92. Some of the results follow.

Assay: chemical genetic growth profiling, strain panel (AID 1159580);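 also: tested at 20 µM; growth read once vehicle control cultures reached saturation at 30 °C; 1 = growth at the plate median or of vehicle wells; lower values mean less growth of the strain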
Details: S. cerevisiae deletion strains, growth OD

Measured: normalized growth

Nc1c2c(nc3ccccc13)CCCC2
inactive: locus YAL013W, strain DEP1, stronger effect = lower value 1.02 | locus YAL021C, strain ccr4, stronger effect = lower value 0.985 | locus YAL026C, strain drs2, stronger effect = lower value 0.975 | locus YAL030W, strain snc1, stronger effect = lower value 1.01 | locus YAL040C, strain CLN3, stronger effect = lower value 1.02 | locus YBL061C, strain skt5, stronger effect = lower value 0.984 | locus YBR009C, strain hhf1, stronger effect = lower value 0.978 | locus YBR021W, strain FUR4, stronger effect = lower value 0.853 | locus YBR023C, strain chs3, stronger effect = lower value 0.993 | locus YBR171W, strain sec66, stronger effect = lower value 0.959 | locus YBR229C, strain ROT2, stronger effect = lower value 1.02 | locus YBR231C, strain swc5, stronger effect = lower value 0.981 | locus YBR279W, strain paf1, stronger effect = lower value 1 | locus YCL011C, strain gbp2, stronger effect = lower value 1 | locus YCL016C, strain dcc1, stronger effect = lower value 1.01 | locus YCL029C, strain bik1, stronger effect = lower value 1.02 | locus YCL069W, strain vba3, stronger effect = lower value 0.989 | locus YCR088W, strain abp1, stronger effect = lower value 0.993 | locus YDL005C, strain med2, stronger effect = lower value 0.977 | locus YDL035C, strain GPR1, stronger effect = lower value 1.01 | locus YDL040C, strain nat1, stronger effect = lower value 0.989 | locus YDL074C, strain BRE1, stronger effect = lower value 1.01 | locus YDL101C, strain DUN1, stronger effect = lower value 1.02 | locus YDL134C, strain PPH21, stronger effect = lower value 1 | locus YDL185W, strain tfp1, stronger effect = lower value 1.01 | locus YDL192W, strain arf1, stronger effect = lower value 1.01 | locus YDR001C, strain nth1, stronger effect = lower value 0.983 | locus YDR069C, strain doa4, stronger effect = lower value 0.936 | locus YDR101C, strain arx1, stronger effect = lower value 1.02 | locus YDR137W, strain rgp1, stronger effect = lower value 1.02 | locus YDR150W, strain NUM1, stronger effect = lower value 1.02 and 0.999 | locus YDR159W, strain sac3, stronger effect = lower value 0.939 | locus YDR162C, strain NBP2, stronger effect = lower value 1.02 | locus YDR195W, strain ref2 0.963 | locus YDR297W, strain sur2, stronger effect = lower value 0.986 | locus YDR318W, strain mcm21, stronger effect = lower value 1.01 | locus YDR334W, strain swr1, stronger effect = lower value 0.974 | locus YDR335W, strain msn5, stronger effect = lower value 0.992 | locus YDR388W, stronger effect = lower value 1 | locus YDR392W, strain spt3, stronger effect = lower value 0.939 | locus YDR502C, strain sam2, stronger effect = lower value 1.02 | locus YEL003W, strain gim4, stronger effect = lower value 0.973 | locus YEL037C, strain rad23, stronger effect = lower value 0.978 | locus YEL061C, strain CIN8 (second series), stronger effect = lower value 0.983 | locus YEL061C, strain CIN8, stronger effect = lower value 1.01 | locus YER002W, strain NOP16, stronger effect = lower value 0.997 | locus YER015W, strain faa2, stronger effect = lower value 0.987 | locus YER016W, strain bim1, stronger effect = lower value 0.994 | locus YER110C, stronger effect = lower value 1.02 | locus YER111C, strain swi4, stronger effect = lower value 0.988 | locus YER155C, strain BEM2 (second series), stronger effect = lower value 0.902 | locus YER155C, strain BEM2, stronger effect = lower value 1 | locus YER167W, strain BCK2, stronger effect = lower value 1.01 | locus YFR010W, strain ubp6, stronger effect = lower value 0.944 | locus YGL078C, strain dbp3, stronger effect = lower value 1.02 | locus YGL086W, strain mad1, stronger effect = lower value 1.01 | locus YGL167C, strain pmr1, stronger effect = lower value 0.978 | locus YGL173C, strain kem1, stronger effect = lower value 0.958 | locus YGL227W, strain vid30, stronger effect = lower value 0.993 | locus YGL240W, strain doc1, stronger effect = lower value 0.946 | locus YGL248W, strain PDE1, stronger effect = lower value 1.02 | locus YGL253W, strain hxk2, stronger effect = lower value 0.96 | locus YGR078C, strain PAC10, stronger effect = lower value 0.992 | locus YGR135W, strain pre9, stronger effect = lower value 0.987 | locus YGR229C, strain SMI1, stronger effect = lower value 1.02 | locus YGR252W, strain gcn5, stronger effect = lower value 0.977 | locus YHR013C, strain ard1, stronger effect = lower value 0.867 | locus YHR027C, strain rpn1, stronger effect = lower value 0.968 | locus YHR030C, strain SLT2, stronger effect = lower value 1.01 and 0.987 | locus YHR079C, strain IRE1 (second series), stronger effect = lower value 1.02 | locus YHR079C, strain IRE1, stronger effect = lower value 1 | locus YHR094C, strain hxt1, stronger effect = lower value 1.02 | locus YHR129C, strain ARP1, stronger effect = lower value 1.02 | locus YHR142W, strain chs7, stronger effect = lower value 1 | locus YHR200W, strain rpn10, stronger effect = lower value 1.01 | locus YIL066C, strain RNR3, stronger effect = lower value 1.02 | locus YIL073C, strain SPO22, stronger effect = lower value 1.14 | locus YIL125W, strain kgd1, stronger effect = lower value 1.02 | locus YIR030C, strain dcg1, stronger effect = lower value 1.02 | locus YJL092W, strain hpr5, stronger effect = lower value 0.983 | locus YJL095W, strain BCK1 (second series), stronger effect = lower value 0.991 | locus YJL095W, strain BCK1, stronger effect = lower value 1.01 and 1 | locus YJL115W, strain asf1, stronger effect = lower value 0.981 | locus YJL129C, strain trk1, stronger effect = lower value 0.997 | locus YJL134W, strain LCB3, stronger effect = lower value 1.01 | locus YJL154C, strain vps35, stronger effect = lower value 0.974 | locus YJL164C, strain tpk1, stronger effect = lower value 1.01 | locus YJL166W, strain qcr8, stronger effect = lower value 0.992 | locus YJL168C, strain set2, stronger effect = lower value 1.01 | locus YJL187C, strain SWE1 (second series), stronger effect = lower value 1.01 | locus YJR043C, strain POL32, stronger effect = lower value 1.04 | locus YJR066W, strain TOR1, stronger effect = lower value 0.987 | locus YJR075W, strain HOC1, stronger effect = lower value 0.976 | locus YKL009W, strain mrt4, stronger effect = lower value 1.01
